The supplement of paper PMC9262897, “Low-cost anti-mycobacterial drug discovery using engineered E. coli” (Nature Communications, 2022)
Counter-ions that a name gives are not always drawn. ± gives the standard deviation of the averaged measurements.

Legend:
Assay in all cases: growth (OD600 after 10 h); higher = more growth (less inhibition)
[1] = tested on: E. coli TESEC Alr+ wild-type control; details: compound 0.1 mM; raw OD600 reference: median of DMSO wells 0.241, cell-free background 0.041
Description: (§1)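 TESEC Mtb Alr E. coli, or the Alr+ wild-type control, in 384-well plates with Prestwick library compounds at 0.1 mM and 1% DMSO, across arabinose induction levels of 1E3 to 1E7 nM. Growth is read as OD600 after 10 h at 37 °C in triplicate biological replicates.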

E. coli TESEC Mtb Alr [2] = details: compound 0.1 mM
Description: as §1

E. coli TESEC Mtb Asd = details: compound 0.1 mM
Description: (§2)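 TESEC E. coli strains in which the native enzyme is deleted and replaced by arabinose-inducible Mtb Asd, DapB, CysH or TrpD, each grown in its selective medium. Strains were screened against the Prestwick library at 0.1 mM and 1% DMSO in 384-well format at low and high arabinose induction. Growth is read as OD600 after 10 h in triplicate.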

E. coli TESEC Mtb DapB = details: compound 0.1 mM
Description: as §2

[3] = tested on: E. coli TESEC Alr+ wild-type control; details: compound 0.1 mM; raw OD600 reference: median of DMSO wells 0.49, cell-free background 0.052
Description: (§3)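 TESEC Mtb Alr E. coli (ΔaraC ΔtolC ΔentC Δalr ΔdadX, arabinose-inducible Mtb Alr) or the Alr+ wild-type control strain, grown in defined M9-fructose medium without D-alanine in 96-well plates with Prestwick library compounds at 0.1 mM and 1% DMSO. Low Alr induction is 0.1 µM arabinose and high induction is 10 mM arabinose.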

E. coli TESEC Mtb Alr [4] = details: compound 0.1 mM; remark: listed apart in the source
Description: as §3

[5] = arabinose 1000 nM, raw OD600 reference: median of DMSO wells 0.294, cell-free background 0.041
[6] = arabinose 10000 nM, raw OD600 reference: median of DMSO wells 0.264, cell-free background 0.041
[7] = arabinose 100000 nM, raw OD600 reference: median of DMSO wells 0.201, cell-free background 0.041
[8] = arabinose 1000000 nM, raw OD600 reference: median of DMSO wells 0.193, cell-free background 0.041
[9] = arabinose 10000000 nM, raw OD600 reference: median of DMSO wells 0.146, cell-free background 0.041
[10] = arabinose induction (level): High, raw OD600 reference: median of DMSO wells 0.331, cell-free background 0.041
[11] = arabinose induction (level): Low, raw OD600 reference: median of DMSO wells 0.417, cell-free background 0.041
[12] = arabinose induction (level): High, raw OD600 reference: median of DMSO wells […], cell-free background 0.041
[13] = arabinose induction (level): Low, raw OD600 reference: median of DMSO wells 0.227, cell-free background 0.041
[14] = arabinose 100 nM, raw OD600 reference: median of DMSO wells 0.413, cell-free background 0.052
[15] = arabinose 10000000 nM, raw OD600 reference: median of DMSO wells […], cell-free background 0.052

SMILES | growth [1] | growth (E. coli TESEC Mtb Alr [2]; [5]) | growth (E. coli TESEC Mtb Alr [2]; [6]) | growth (E. coli TESEC Mtb Alr [2]; [7]) | growth (E. coli TESEC Mtb Alr [2]; [8]) | growth (E. coli TESEC Mtb Alr [2]; [9]) | growth (E. coli TESEC Mtb Asd; [10]) | growth (E. coli TESEC Mtb Asd; [11]) | growth (E. coli TESEC Mtb DapB; [12]) | growth (E. coli TESEC Mtb DapB; [13]) | growth [3] | growth (E. coli TESEC Mtb Alr [4]; [14]) | growth (E. coli TESEC Mtb Alr [4]; [15])
CC(C)(C(=O)c1cccnc1)c1cccnc1 [Metyrapone] | 0.246 ± 0.0034 | 0.311 ± 0.017 | 0.273 ± 0.0073 | 0.198 ± 0.0061 | 0.2 ± 0.017 | 0.1411 ± 0.00086 | 0.317 ± 0.017 | 0.428 ± 0.0064 | 0.179 ± 0.015 | 0.188 ± 0.01 | 0.637 ± 0.095 | 0.409 ± 0.013 | 0.3383 ± 0.0029
COC(=O)CCc1ccc(OCC(O)CNC(C)C)cc1 (configuration not stated) [Esmolol hydrochloride] | 0.234 ± 0.014 | 0.295 ± 0.018 | 0.2542 ± 0.00042 | 0.218 ± 0.0079 | 0.195 ± 0.0068 | 0.129 ± 0.0016 | 0.242 ± 0.013 | 0.432 ± 0.022 | 0.195 ± 0.0058 | 0.227 ± 0.019 | 0.431 ± 0.019 | 0.405 ± 0.015 | 0.388 ± 0.021
CCOc1ccc(NC(C)=O)cc1 [Phenacetin] | 0.243 ± 0.0043 | 0.2912 ± 0.0014 | 0.27 ± 0.0042 | 0.231 ± 0.028 | 0.1828 ± 0.0017 | 0.152 ± 0.0045 | 0.345 ± 0.083 | 0.413 ± 0.084 | 0.208 ± 0.019 | 0.224 ± 0.012 | 0.506 ± 0.071 | 0.411 ± 0.011 | 0.329 ± 0.019
COc1c(N2C[C@@H]3CCCN[C@@H]3C2)c(F)cc2c(=O)c(C(=O)O)cn(C3CC3)c12 [Moxifloxacin] | 0.04227 ± 0.00025 | 0.04077 ± 0.00035 | 0.0401 ± 0.0003 | 0.0415 ± 0.0005 | 0.04013 ± 0.00012 | 0.0446 ± 0.0054 | 0.0511 ± 0.0029 | 0.052 ± 0.0016 | 0.04903 ± 0.00038 | 0.04933 ± 0.00035 | 0.0539 ± 0.0014 | 0.05287 ± 0.00031 | 0.0516 ± 0.0013
CCCCOC(=O)c1ccc(N)cc1 [Butamben] | 0.194 ± 0.0098 | 0.23 ± 0.018 | 0.277 ± 0.0069 | 0.186 ± 0.011 | 0.233 ± 0.0061 | 0.16 ± 0.0031 | 0.566 ± 0.058 | 0.304 ± 0.11 | 0.23 ± 0.086 | 0.218 ± 0.07 | 0.452 ± 0.0073 | 0.36 ± 0.026 | 0.344 ± 0.018
N=C(N)N/N=C/c1c(Cl)cccc1Cl [Guanabenz acetate] | 0.189 ± 0.012 | 0.224 ± 0.0084 | 0.2721 ± 0.00092 | 0.221 ± 0.021 | 0.144 ± 0.005 | 0.168 ± 0.0024 | 0.31 ± 0.039 | 0.432 ± 0.026 | 0.194 ± 0.0026 | 0.258 ± 0.065 | 0.453 ± 0.026 | 0.408 ± 0.0073 | 0.318 ± 0.011
CN1CCN(C2=Nc3ccccc3Oc3ccc(Cl)cc32)CC1 [Loxapine succinate] | 0.166 ± 0.0027 | 0.182 ± 0.0068 | 0.194 ± 0.0033 | 0.189 ± 0.0039 | 0.12 ± 0.0061 | 0.158 ± 0.0041 | 0.201 ± 0.029 | 0.214 ± 0.021 | 0.19 ± 0.0079 | 0.248 ± 0.079 | 0.399 ± 0.0093 | 0.381 ± 0.017 | 0.224 ± 0.014
CCN(CC)CCOCCOC(=O)C1(c2ccccc2)CCCC1 [Carbetapentane citrate] | 0.203 ± 0.0053 | 0.275 ± 0.015 | 0.249 ± 0.0094 | 0.191 ± 0.03 | 0.133 ± 0.004 | 0.161 ± 0.0033 | 0.153 ± 0.017 | 0.294 ± 0.064 | 0.185 ± 0.021 | 0.199 ± 0.011 | 0.539 ± 0.035 | 0.41 ± 0.0084 | 0.288 ± 0.012
CCc1cccc2c3c([nH]c12)C(CC)(CC(=O)O)OCC3 (configuration not stated) [Etodolac] | 0.24 ± 0.0076 | 0.272 ± 0.0061 | 0.264 ± 0.01 | 0.162 ± 0.0052 | 0.147 ± 0.004 | 0.1376 ± 0.00061 | 0.276 ± 0.027 | 0.267 ± 0.017 | 0.195 ± 0.0073 | 0.261 ± 0.033 | 0.415 ± 0.021 | 0.409 ± 0.011 | 0.264 ± 0.013
CO[C@@H]1[C@@H](O[C@@H]2O[C@H](C)[C@@H](O[C@H]3C[C@@](C)(O)[C@@H](OC(=O)CC(C)C)[C@H](C)O3)[C@H](N(C)C)[C@H]2O)[C@@H](CC=O)C[C@@H](C)[C@@H](O)/C=C/C=C/C[C@@H](C)OC(=O)C[C@H]1OC(C)=O [Josamycin] | 0.04167 ± 0.00025 | 0.04093 ± 5.8e-05 | 0.0406 ± 0.00026 | 0.04147 ± 0.00015 | 0.04073 ± 0.00029 | 0.04137 ± 5.8e-05 | 0.0609 ± 0.0067 | 0.0594 ± 0.0064 | 0.0494 ± 0.00059 | 0.0568 ± 0.0075 | 0.0528 ± 0.0019 | 0.0755 ± 0.021 | 0.0519 ± 0.00093
COc1cc2nc(N(C)CCCNC(=O)C3CCCO3)nc(N)c2cc1OC (configuration not stated) [Alfuzosin hydrochloride] | 0.215 ± 0.0062 | 0.286 ± 0.005 | 0.252 ± 0.0042 | 0.192 ± 0.027 | 0.142 ± 0.008 | 0.155 ± 0.011 | 0.24 ± 0.029 | 0.361 ± 0.029 | 0.217 ± 0.007 | 0.229 ± 0.006 | 0.462 ± 0.029 | 0.4 ± 0.013 | 0.318 ± 0.013
O=C(O)CCC(=O)c1ccc(-c2ccccc2)cc1 [Fenbufen] | 0.201 ± 0.0054 | 0.232 ± 0.013 | 0.229 ± 0.0062 | 0.137 ± 0.0052 | 0.128 ± 0.0089 | 0.127 ± 0.0092 | 0.25 ± 0.049 | 0.286 ± 0.047 | 0.165 ± 0.0041 | 0.203 ± 0.047 | 0.441 ± 0.051 | 0.399 ± 0.013 | 0.235 ± 0.007
Nc1ncnc2c1ncn2[C@@H]1O[C@H](CO)[C@@H](O)[C@@H]1O [Vidarabine] | 0.206 ± 0.012 | 0.273 ± 0.022 | 0.243 ± 0.011 | 0.145 ± 0.0058 | 0.148 ± 0.0035 | 0.138 ± 0.004 | 0.36 ± 0.077 | 0.383 ± 0.0057 | 0.171 ± 0.03 | 0.21 ± 0.048 | 0.535 ± 0.069 | 0.429 ± 0.012 | 0.306 ± 0.0082
CCSc1ccc2c(c1)N(CCCN1CCN(C)CC1)c1ccccc1S2 [Thiethylperazine dimalate] | 0.0403 ± 0.00055 | 0.0413 ± 0.0013 | 0.0405 ± 0.0005 | 0.0425 ± 0.002 | 0.03993 ± 0.00021 | 0.0411 ± 0.00055 | 0.0483 ± 0.0004 | 0.0464 ± 0.0011 | 0.0474 ± 0.0002 | 0.04737 ± 0.00025 | 0.0499 ± 0.0032 | 0.0513 ± 0.00084 | 0.0544 ± 0.0021
